PubChem BioAssay
The source made the active and inactive calls.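 How the source made its calls: active means inhibition at or above 50% relative to wild type and mutant plate controls; inactive means inhibition below 50%.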

Test: loss of swimming-algae plug formation – whole organism, Chlamydomonas reinhardtii, WT vs cilia-less mutant, absorbance, 96-well, primary screen (AID 463189);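 further: 0% = wild type cc124 cells in DMSO and 100% = ciliumless bld1 mutant cells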
Conditions: Chlamydomonas reinhardtii gravitaxis, OD600 absorbance, 2 days; at 10 µM; active compounds read high

Compound	inhibition
NC1(C(=O)O)CCc2cc(C(=O)O)ccc21 (stereo not given)	4.42% (inactive)
N[C@H](CCC(=O)NCS(=O)(=O)O)C(=O)O	4.82% (inactive)
N[C@@H](CC(=O)O)C(=O)O	4.32% (inactive)
NC(CCCP(=O)(O)O)C(=O)O (stereo not given)	-5.37% (inactive)
COc1cc2c(cc1O)CC[C@@H]1[C@@H]2CC[C@]2(C)[C@@H](O)CC[C@@H]12	-5.37% (inactive)
NC(=O)c1cc[n+](CC2=C(C(=O)O)N3C(=O)[C@@H](NC(=O)[C@@H](c4ccccc4)S(=O)(=O)[O-])[C@H]3SC2)cc1	-6.94% (inactive)
NC12CC3CC(CC(C3)C1)C2	-2.58% (inactive)
CCCCC#Cc1nc(N)c2ncn([C@@H]3O[C@H](C(=O)NCC)[C@@H](O)[C@H]3O)c2n1	-3.94% (inactive)
O=C(c1ccc(OCCN2CCCCC2)cc1)c1c(-c2ccc(O)cc2)sc2cc(O)ccc12	4.7% (inactive)
COCC(=O)O[C@]1(CCN(C)CCCc2nc3ccccc3[nH]2)CCc2cc(F)ccc2[C@@H]1C(C)C	11.6% (inactive)
Oc1ccc(C2CNCCc3c2cc(O)c(O)c3Cl)cc1 (stereo not given)	-6.72% (inactive)
Clc1cccc(Cl)c1NC1=NCCN1	5.28% (inactive)
O=C1NC(=O)C(c2ccccc2[N+](=O)[O-])=C1Nc1ccc(O)c(Cl)c1	1.1% (inactive)
O=C(c1ccccc1)c1ccc2n1CCC2C(=O)O (stereo not given)	-6.13% (inactive)
CC(=O)N[C@@H](Cc1c[nH]c2ccccc12)C(=O)OCc1cc(C(F)(F)F)cc(C(F)(F)F)c1	-0.535% (inactive)
